Compound activity deposited in PubChem by National Center for Advancing Translational Sciences (NCATS).
Marburg entry inh: qHTS for inhibitors of binding or entry into cells for Marburg Virus; Marburg virus pseudotyped entry inhibition, cell reporter; Potency, µM (doses to about 37.8 µM), for inactives: at the top dose activity change, negative = inhibition, usual class: inhibitors; 300,000 compounds, 1.8% hits; calls by dose curve; tested in HEK293 cells; also: potency is read from the fitted curve at half-maximal effect
HCMV inh: qHTS Assay for inhibitors of the human cytomegalovirus (HCMV); activity change, negative = inhibition, % at 57.5 µM; HFF cells, HCMV-luciferase reporter, 72 h; stronger effect = lower value; 410,000 compounds, 4.5% hits; AID 1259415, 2018; in the data active = activity change below about -60%; inconclusive = no clear call, values can overlap the other calls; inactive = above about -39%
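After 16 h attachment at 37C, HFF cells received test compound and HCMV-luciferase (1 PFU/cell); reporter luminescence read 72 h later, data normalized against buffer-only and known inhibitor Salinomycin.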
LASV entry inh: qHTS for Inhibitors of binding or entry into cells for Lassa Virus; Lassa virus pseudotype entry inhibition, cell reporter; Potency, µM (highest dose often 37.9 µM), for inactives: at the top dose activity change, negative = inhibition, actives largely listed as inhibitors; 300,000 compounds, 1.2% hits; AID 540256, 2011; calls by dose curve; tested in HEK293 cells; also: potency is read from the fitted curve at half-maximal effect; nearly all actives have a fitted effect of over 50% in size
HCV inh: qHTS Assay for Inhibitors of Hepatitis C Virus (HCV); Potency, µM (highest dose often 41.8 µM), for the others: top-dose activity change, negative = inhibition, actives largely listed as inhibitors; AID 651820, 2012; 340,000 compounds, 3.4% hits; Huh7.5.1 HCVcc-Cre infection, luciferase reporter, 44 h; also: potency is read from the fitted curve at half-maximal effect
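Luciferase read-out (15 sec integration) after a 15 min room-temperature substrate step quantifies HCVcc-Cre infection. Cells, 1,000 per well, had compound added 4 h post-plating, then virus at ~0.5 moi, and were cultured 44 h.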
Pf growth 96h: Primary qHTS for delayed death inhibitors of the malarial parasite plastid, 96 hour incubation. P. falciparum luciferase reporter growth, 96 h. Potency, µM (titrated, usually from 28.7 µM), for the others: at the top dose activity change, negative = inhibition, usual class: inhibitors. AID 504834, 2011. 320,000 compounds, 6.9% hits; also: potency is read from the fitted curve at half-maximal effect
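Plates of compound plus infected erythrocytes (2% hematocrit, 0.05% parasitemia final) incubate 96 hours, 37 C, 5% CO2. Detection reagent added; reduced luminescence from the parasites' luciferase reporter flags inhibition.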
Pf growth 48h: Primary qHTS for delayed death inhibitors of the malarial parasite plastid, 48 hour incubation; Potency, µM (series often up to 28.7 µM), without a hit: top-dose activity change, negative = inhibition, hits mostly inhibitors; 310,000 compounds, 5.9% hits; P. falciparum luciferase growth in erythrocytes, 48 h; AID 504832, 2011; also: potency is read from the fitted curve at half-maximal effect
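Firefly luciferase activity from engineered P. falciparum reports growth; inhibitors lower the luminescent signal. Cultures contained 2% hematocrit erythrocytes at 0.1% final parasitemia.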
* = called active by the depositor; ? = inconclusive; · = no result given; [ ] = another dose, or the depositor's remark. Compounds with a hit are over-represented: about 14% of the library has one in this group of screens. Unless noted, calls follow the shape of the dose curve; as a rule, active = well fitted inhibition curve with a large enough effect; inconclusive = small, poorly fitted or top-dose-only effect, or another doubt; inactive = no such curve, though single readings can be large or run the other way. % is scaled to controls: 0 for no effect and ±100 for the full control effect.

SMILES	Marburg entry inh	HCMV inh	LASV entry inh	HCV inh	Pf growth 96h	Pf growth 48h
O=C(c1cc(-c2ccccn2)nc2ccccc12)N1CCN(c2ncccn2)CC1	0.2%	0.3	4.7%	3.5%	-5.1%	-17.6%
O=c1c(Cl)c2oc3ccccc3nc-2c2ccccc12	?	·	-16.1%[46.1 µM]	?	-8.1%	13.1µM*
COc1ccc(N2CC(C(=O)Nc3ccccc3-c3nc(-c4ccc(C)cc4)no3)CC2=O)cc1 (stereo unspecified)	-2.4%[46.1 µM]	34.1	4.2%[46.1 µM]	·	·	·
Cc1cc(C)cc(Cn2cc(CN3CC(N4CCCCC4)CS3(=O)=O)nn2)c1 (stereo unspecified)	·	-0.3	·	·	·	·
COc1ccc2sc(-c3ccc(S(C)(=O)=O)cc3)c(-c3ccc4c(c3)OCCO4)c2c1	·	-38.1	·	?	·	·
CCCn1c(CN(C)Cc2ccccc2)nc2c1c(=O)n(C)c(=O)n2C	?	-68.1*	?	7.94µM*	44.7%	-14.8%
Nc1ccc2nc(-c3cccc(-c4nc5ccc(N)cc5[nH]4)n3)[nH]c2c1	·	-38.6	·	-4.7%	0.522µM*	2.08µM*
Cc1nc2c3cccnc3nn2c(C)c1CCC(=O)NCc1ccccc1Cl	?	-5.9	20.4%[46.1 µM]	·	·	·
Cc1c(C(C)C)c(=O)n(-c2ccc(S(=O)(=O)NCc3ccccc3)cc2)n1C	?	-85.2*	2µM*	0.891µM*	?	-1.3%
Cc1ccc(C(=O)N2c3ccccc3OCC2C)cc1 (stereo unspecified)	·	-12.8	·	-4.3%	8.7%	3.4%
O=[N+]([O-])c1ccc(NCc2ccc(Cl)cc2)c2ccncc12	?	-9.3	-5.1%[46.1 µM]	6.31µM*	?	-44.5%
O=C(CSc1nc2cc(Cl)ccc2c(=O)n1Cc1ccco1)Nc1ccc(S(=O)(=O)N2CCOCC2)cc1	?	-17.9	-2.3%	?	10.4µM*	?
O=C1NC(=S)S/C1=C1\Sc2ccccc2N1CCCS(=O)(=O)O	1.5%	24.7	7.9%	22.0%	7.38µM*	7.5%
Cc1ccc(C)c(NC(=O)COc2cccc3c2CCN(Cc2ccccc2)C3=O)c1	?	-11.1	-23.3%	?	?	-15.6%
Cc1cc(Cl)ccc1NS(=O)(=O)c1c(C(=O)N2CCCCCC2)c(C)n(C)c1C	·	-5.3	-23.9%[46.1 µM]	·	·	·
COc1c(C)cc(NS(=O)(=O)c2ccc3c(c2)OCCO3)cc1C	-8.0%[46.1 µM]	-39.0	-30.0%[46.1 µM]	·	·	·
CCOC(=O)C1CCN(S(=O)(=O)c2cc(-c3onc(C)c3C)ccc2OC)CC1	·	22.9	-2.2%[46.1 µM]	·	·	·
CCOC(=O)[C@]12Cc3c(cc(OC)c(OC)c3OC)[C@H]1N(C)C(=O)c1ccccc12	·	-38.7	·	·	·	·
C/C(=N/NC(=O)CNC(=O)COc1ccccc1)c1ccco1	?	-63.4*	-0.7%	5.1%	20.8%	7.4%
Cc1ccc(S(=O)(=O)N(C)c2ccc(C(=O)NC3CCCCC3)cc2)cc1	·	-11.4	·	·	·	·
COc1ccc(S(=O)(=O)c2c(Nc3ccccc3F)sc(C(=O)c3cccc(OC)c3)c2N)cc1	·	-35.5	?	·	·	·
Cc1ccc(C)c(N(Cc2cc3ccc(C)cc3[nH]c2=O)C(=O)c2ccco2)c1	·	0.0	·	?	7.38µM*	?
COc1ccc2[nH]c3c(C)c4ccncc4c(C)c3c2c1	·	-76.9*	·	2.24µM*	0.37µM*	0.37µM*
CC(C)(C)S(=O)N1Cc2cc(CO)ccc2[C@H]1CCO (stereo partly specified)	·	11.8	·	·	·	·
CC(C)c1nnc(NC(=O)CC(=O)Nc2ccccc2C(=O)O)s1	?	-27.7	6.31µM*	15.3%	24.9%[5.75 µM]	77.5%
SMILES	Marburg entry inh	HCMV inh	LASV entry inh	HCV inh	Pf growth 96h	Pf growth 48h
Cc1ccccc1NC(=O)c1c(C)oc2ccc(O)c(CN3CCCC3)c12	?	-15.0	-0.5%[46.1 µM]	·	·	·
CC1c2ccccc2SC(CCCN(C)C)c2ccccc21 (stereo unspecified)	5.17µM*	-60.5*	?	?	?	?
Cc1ccc(S(=O)(=O)Nc2ccc(-n3cnnn3)cc2)cc1	-17.6%[46.1 µM]	-4.5	-0.8%[46.1 µM]	5.7%	11.7µM*	5.7%
CC(C)c1ccc(NC(=O)c2cnc3sc(N4CCOCC4)nn3c2=O)cc1	·	-24.9	-14.9%[46.1 µM]	·	·	·
Cc1nc(SCc2nc3ccccc3[nH]2)c2oc3ccc(Br)cc3c2n1	·	-15.9	·	·	·	·
OCCN1CCN(c2nc(N3CCCCC3)nc(N3CCCCC3)n2)CC1	?	?	-14.3%	2.5%	60.0%	10.4µM*
CC1Cc2ccccc2N1S(=O)(=O)c1nnc(NC(=O)c2ccccc2Br)s1 (stereo unspecified)	·	-10.3	10.4%[46.1 µM]	·	·	·
Cc1csc(NC(=O)CSc2nnc(CCNC(=O)c3cccs3)n2C)n1	-3.5%	33.6	-2.9%	17.1%	?	?
CN(Cc1ccccc1)C(=O)CCS(=O)(=O)c1ccc2c(c1)oc(=O)n2C	?	-17.7	10.3%[46.1 µM]	20.6%	13.1µM*	-19.4%
CCN(CC)S(=O)(=O)c1ccc2c(c1)N(CC(=O)N1CCN(c3cc(Cl)ccc3C)CC1)C(=O)CO2	·	7.5	?	·	·	·
COc1cc(C(=O)NNC(=O)CN2C(=O)NC(C)(c3ccc(C)cc3)C2=O)cc(OC)c1OC (stereo unspecified)	?	-4.0	14.4%	2.8%	-25.3%	?
O=[N+]([O-])c1cc([N+](=O)[O-])c(Oc2cc(Cl)cc(Cl)c2)cc1NN1CCCCC1	·	-78.1*	·	3.3%	12.5%	8.8%
Cc1cc(OC(F)F)ccc1NC(=S)NCCc1ccccc1	?	-16.6	-7.0%	-1.5%	-13.2%	0.0%
CC(C)CCNC(=O)c1cc(S(=O)(=O)N2CCc3ccccc32)cn1C	·	-6.6	·	?	1.17µM*	-3.2%
CS(=O)(=O)N(CC(=O)N1CCCC1)c1cccc(C(F)(F)F)c1	·	9.3	·	·	·	·
O=C(c1ccccc1)N1CCN(C(=O)c2nn3c(C(F)(F)F)cc(-c4ccco4)nc3c2Br)CC1	11.0%[46.1 µM]	28.4	?	?	0.0%	10.4µM*
Cc1ccc(NC(=O)C(Nc2ccccc2)c2ccccc2)cc1 (stereo unspecified)	-23.1%	-22.4	2.4%	8.2%	?	-4.8%
CCC(=NNS(=O)(=O)c1ccc(C)cc1)c1ccc(OC)c(C)c1	·	-19.1	·	·	·	·
COC(=O)c1ccccc1NC(=O)c1nc(S(=O)(=O)Cc2ccccc2)ncc1Cl	·	-110.0*	·	-0.2%	?	18.4%
